Measurements published in PubChem BioAssay AID1566 (Sanford-Burnham Center for Chemical Genomics, 2009).
Among all 290,000 compounds or so, about 1,800 (0.62%) were called active. No stated cut-off is given here; in the data, active means inhibition above about 50%; inactive means the rest. The sample as a whole holds a higher share of actives than the screen did.

Experiment: inhibition of NOD2-driven NF-kB reporter – cell-based, luminescence, uHTS, HEK293 (AID 1566)
Conditions: HEK293 NOD2/NF-kB luciferase reporter, at 4 µM, stronger effect = higher value

inhibition, active:
Cc1cc(C)c2c(N)c(C(=O)Nc3ncc(C)s3)sc2n1 62%
Oc1c(Br)cc(Br)cc1CNc1nccs1 57%
CN1CCN(c2ccc(-c3ccc4ccccc4n3)cc2)CC1 79.9%
CCN1CCN(C2=C(NS(=O)(=O)c3ccc(Br)cc3)C(=O)c3ccccc3C2=O)CC1 50.9%
CCOC(=O)C1CCN(c2ncnc3c2cnn3-c2ccc(Cl)cc2)CC1 57.5%
CC(C)CNC(=S)N1CCN(c2nc(-c3ccc(Cl)cc3)cs2)CC1 54.9%
O=C(NC1=NCCS1)C1COc2ccccc2O1 (stereo unspecified) 63.1%
CC(=O)c1sc(NC(=O)C2(F)C(F)(F)C(F)(F)C(F)(F)C(F)(F)C2(F)F)nc1C 55.2%
O=C(N/N=C/c1ccc([N+](=O)[O-])o1)C1CCCC1 60.2%
O=C(CNc1ccc(F)cc1)N/N=C/c1c(O)ccc2ccccc12 53.5%
Fc1ccccc1CNc1ncnc2sccc12 56.7%
Cc1cc(C2=NNC(=NC3CC3)SC2)c(C)n1Cc1ccco1 85.3%
N#Cc1ccccc1NC(=O)C1SC(=Nc2ccccc2)C(C(=O)Nc2ccc(Cl)cc2)=C1N (stereo unspecified) 50.7%

inhibition, inactive:
O=C(NN/C(=N/S(=O)(=O)c1ccc(Cl)cc1)c1ccccc1)c1cccc(Cl)c1 -51.7%
CCCCc1ccc(NC(=S)NCCc2ccc(S(N)(=O)=O)cc2)cc1 24.9%
COc1ccc(CN(C)S(=O)(=O)c2nnc(NC(=O)c3cccc(F)c3)s2)cc1OC 44.4%
CN(Cc1nc(Cc2ccccc2F)no1)Cc1cccc2ncccc12 19.2%
CN=c1scc(-c2ccccc2Br)n1/N=C/c1ccc[nH]1 42.5%
O=C1CCN(C2CCN(Cc3nc(Cc4ccccc4F)no3)CC2)CCN1 5.8%
COc1ccc(CC(=O)Nc2ccc3c(c2)CCC3)cc1 13.2%
OCCCCCNc1ncnc2ccccc12 40.1%
COc1ccc(S(=O)(=O)Nc2ccc3c(c2)OCCO3)cc1OC 4%
CCCCCc1nc2sc3c(c2c(=O)n1NC(=O)c1ccc([N+](=O)[O-])cc1)CC(C)(C)OC3 5.3%
CCN(CC)c1nc2c(c(=O)[nH]c(=O)n2C)n1Cc1ccccc1Cl 5.7%
C[C@@H]1C(=O)O[C@H]2[C@H]1CC[C@@]1(C)C(=O)C=C[C@@](C)(O)[C@H]21 1.1%
O=C(CCc1nc(-c2ccccc2F)no1)NCCN1CCOCC1 9.2%
COc1ccc([N+](=O)[O-])c(S(=O)(=O)c2ccccc2)n1 29%
CCOC(=O)c1c(C)[nH]c(C)c1C(=O)CSc1nc2ccccc2c(=O)n1-c1ccc(F)cc1 -3.4%
O=C(Nc1ccccc1)c1cccc(N2C(=O)C3C4C=CC(C5CC45)C3C2=O)c1 (stereo unspecified) 31.7%
CCOc1ccccc1C(=O)N1CCN(c2cccc(Cl)c2)CC1 -14%
CC(C)(C)c1ccc(C(=O)OC/C(O)=C(\C#N)c2nc3ccccc3s2)cc1 30.1%
Cc1oc2c(c1C(=O)O)C(=O)c1ccccc1C2=O 19%
CC(=O)Oc1ccc(OC(C)=O)c2c1CC(C)=C(C)C2 33.6%
Cc1cc(C)c2c(N)c(C(=O)NN)sc2n1 0.7%
CCN(CC(=O)N(CC(C)C)c1c(N)n(CC(C)C)c(=O)[nH]c1=O)Cc1nc2ccccc2c(=O)[nH]1 13.4%
CCN1CCN(c2ccc(NC(=O)COc3ccc([N+](=O)[O-])cc3)cc2)CC1 -32.4%
c1ccc2c(-c3c[nH]c4ccccc34)c3ccccc3nc2c1 0%
CC(C)C(=O)OCc1cn(-c2ccc(Cl)c(Cl)c2)nn1 10.3%
COc1ccc(C(=O)NCc2ccc(-c3nc4ccccc4s3)cc2)cc1OC -45.5%
COc1cccc(/C=N/Nc2ccc([N+](=O)[O-])cc2)c1O -64%
CCN1CCN(CC(=O)N2c3ccccc3Sc3ccccc32)CC1 21.1%
Cc1ccsc1/C=N/NC(=O)C1CC(=O)N(c2ccc(F)cc2)C1 (stereo unspecified) 16.6%
Cc1[nH]nc(N)c1-c1ccc(Cl)cc1 14.7%
Cc1ccc(-c2nc(CS(=O)CC(=O)NCCCN3CCN(Cc4ccccc4)CC3)c(C)o2)cc1 (stereo unspecified) 28.9%
O=C(/C=C/c1cccc(Cl)c1)NCc1ccccc1 9.9%
NC(=O)c1cc([N+](=O)[O-])ccc1NCCN1C(=O)c2ccc(C(=O)O)cc2C1=O 17.5%
O=C(Nc1cccc(C(F)(F)F)c1)C1CCN(S(=O)(=O)c2ccc(N3CCCC3=O)cc2)CC1 34.8%
CN(C)C(=O)C(OC(=O)c1ccc2ccccc2n1)c1ccccc1 (stereo unspecified) -9.4%
COc1cc(NC(=O)c2ccccc2)c(OC)cc1Cl -0.5%
COC(=O)c1ccc(CC(=O)c2ccc(O)cc2O)o1 43.8%
Cc1ccc(C(=O)Nc2ccc(CC(=O)O)cc2)o1 7.5%
COc1ccc(C)cc1NC(=O)CC(O)(C(F)(F)F)C(F)(F)F 1.2%
O=C(Nc1ccc(N2CCCCCC2)cc1)c1ccccc1Cl -104%
O=S(=O)(Nc1cccc(-c2cn3cccnc3n2)c1)c1ccccc1 4.2%
O=C(Nc1ccc(Cl)cc1)c1ccncc1 -5%
O=C(N/N=C/c1cc([N+](=O)[O-])ccc1O)C12CC3CC(CC(C3)C1)C2 15%
COc1ccc(/C=N/NC(=O)c2sc(C)nc2C)cc1 13.6%
Cc1ccc[n+](C(C)C(=O)c2ccc(-c3ccccc3)cc2)c1 (stereo unspecified) 23.2%
O=C(CSc1nc2ccccc2[nH]1)Nc1cccc(S(=O)(=O)N2CCOCC2)c1 24.9%
Cc1cccc(Oc2ccc(N)cc2)c1 -4%
C[C@]12CCC3C(CC[C@H]4CC(O)CC[C@]34C)C1CC/C2=N/NC(=O)c1ccncc1 (stereo partly specified) -5.7%
O=C(COC(=O)c1cccnc1Cl)c1ccc(Cl)cc1Cl 9.1%
CC(C)NC(=O)NC(=O)COC(=O)C1(C)CC1(Cl)Cl (stereo unspecified) -8.2%
CS(=O)(=O)N(CC(=O)NCCSCc1ccccc1Cl)c1ccc(F)cc1 3%
COc1cc(COc2ccc(-c3nnco3)cc2)ccc1OC(F)F 6.2%
COc1ccc(NC(C)=O)cc1S(=O)(=O)NC(Cc1ccccc1)C(=O)O (stereo unspecified) -25.7%
CCOc1cc(/C=C2\C(=N)N3N=C(C)SC3=NC2=O)ccc1OCCOc1cccc(OC)c1 7.2%
CCOc1ccc(CN(C)CC(=O)Nc2cc(OC)c([N+](=O)[O-])cc2C)cc1 -8%
Cc1ccccc1NC(=O)c1sc2nc(N3CCOCC3)c3c(c2c1N)CCCC3 23.1%
Cc1nc2ccc(NC(=O)c3ccc(Cl)c(S(=O)(=O)N(C)c4ccccc4)c3)cc2s1 38.6%
COC(=O)CCn1nnc(-c2cccs2)n1 6.8%
Cc1ccc(S(=O)(=O)N2CCN(CC(=O)Nc3ccc([N+](=O)[O-])cc3)CC2)cc1C -86.3%
O=C(NCCc1ccc(Cl)cc1)C1CCCN1C(=O)Nc1ccccc1 (stereo unspecified) 13.4%
C#CCOc1ccc(/C=C2/C(=O)NN(c3ccc(F)cc3)C2=O)cc1OC 9.7%
Cc1[nH]n(-c2cccc(Cl)c2)c(=O)c1-c1ccccc1 17.3%
COc1cccc(C(=O)O/N=C(\C)c2cnccn2)c1 4.6%
CCOC(=O)CC1C(=O)NCCN1c1nc2c(C)cccn2c(=O)c1/C=C1\SC(=S)N(C(C)CC)C1=O (stereo unspecified) 49%
COc1ccc(CCNc2oc(COc3ccccc3F)nc2C#N)cc1OC 9.2%
CCN1CCN(CCC(=O)Nc2ccc(F)c(F)c2)CC1 1.5%
COCc1cc(Sc2ccc(OC)cc2)nc(-c2ccccc2)n1 18.2%
CCN(CC)c1ccc(/C=N/Nc2nc3ccccc3[nH]2)c(O)c1 -63.5%
CCC(=O)Nc1nnc(/C=C/c2ccccc2)s1 -60.7%
COc1ccc(C(=O)NNC(=O)C(=O)Nc2ccc(C)c(Cl)c2)cc1 1.2%
CN(Cc1cccnc1)C(=O)c1cc(COc2ccc3c(c2)CCCC3)on1 -14.6%
Cc1nc(SCc2ccc(F)cc2)c2oc3ccccc3c2n1 11.8%
CCc1c(C)sc(NC(=O)c2cc(C)on2)c1C#N -59.7%
CC1=NN(C(=O)Cn2ccc([N+](=O)[O-])n2)C(O)(C(F)(F)F)C1 (stereo unspecified) 12.1%
CCCCc1c(C)c(C#N)c2nc3ccccc3n2c1NCCN(C)C -20.8%
COc1ccccc1C(CC(=O)Nc1ccc(Cl)cc1)c1ccc(OC(C)C)cc1 (stereo unspecified) 2.5%
Cc1cc(C(=O)CN2C(=O)c3ccccc3C2=O)c(C)n1Cc1cccs1 19%
CC1CC(C)CN(c2ncnc3c2cnn3-c2ccc(Cl)cc2)C1 (stereo unspecified) 27.7%
Cc1cc(CN(C)C(=O)c2cc(COc3ccc4ncccc4c3)on2)on1 28.5%
Cc1nc(N2CCN(c3ccccn3)CC2)c2c(C)c(C(=O)Nc3c(F)cc(F)cc3Br)sc2n1 33.9%
COc1ccc(C(=O)Nc2cc(OC)c(Cl)cc2OC)cc1 4.7%
O=C(Cn1nnc(N2CCCC2)n1)N/N=C/c1ccc(Cl)cc1 -2.3%
Cc1ccc(NC(=O)Nc2cnc3ccccc3c2)cc1 -175%
